These results are taken from PubChem BioAssay AID493014 (National Center for Advancing Translational Sciences (NCATS), 2011).

The whole screen tested about 340,000 compounds, of which about 170 (0.05%) were called active. Roughly 26% stayed inconclusive and do not appear here. Only a selection was taken, and actives are over-represented in it overall. Values without a mark were called inactive. The call rests on the fitted dose curve; in most records, active means well fitted inhibition curve with a large enough effect in the signal ratio, with a control signal flat (not every such curve was filed as active); inconclusive means small, poorly fitted or top-dose-only effect, or effect the other way, or a change in a side signal; inactive means flat fitted curve, though single readings scatter; the % refers to the signal ratio.
Potency means the concentration at half of the fitted maximal effect.

This assay in a line: qHTS Assay to Find Inhibitors of Chronic Active B-Cell Receptor Signaling.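 On activity change, negative = inhibition: plate controls were basal doxycycline-induced cells for no effect and cells given 10 µM MG132 for full effect.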 Conditions: ABC-DLBCL IkBa-CBG/CBR reporter, luminescence ratio, 4 h; series mostly up to 46.1 µM; activity change, negative = inhibition: at the top concentration. The text has this: NIH Molecular Libraries Probe Production Network [MLPCN] NIH Chemical Genomics Center [NCGC] MLPCN Grant: 1 R03 DA031086-01A1 PI Name: Dr. R. Eric Davis NCGC Assay Overview: Diffuse large B-cell lymphoma (DLBCL) is the most common category of non-Hodgkin lymphoma, with ~20,000 new cases per year in the United States. DLBCL should be regarded as a collection of different neoplasms. Microarray gene expression analysis has defined two principal types of DLBCL, named for their similarity to normal B cell stages or activation states: a germinal center B-cell (GCB) type, and an activated B-cell (ABC) type. In ABC-DLBCL, a constitutive high-level activity of the NF-kappaB family of transcription factors has been observed (1) and NF-kappaB target genes are more highly expressed in ABC primary tumors than in GCB tumors. Functional studies have shown a constitutive high-level activity of the IkappaB (inhibitor of kappa-B) kinase (IKK) complex. […] Further analysis of DLBCL primary tumors for NF-kappaB target gene expression imply that although CARD11 is required for constitutive IKK activity in all ABC-DLBCL lines, mutations in CARD11 may be the root cause of IKK activation only in lines or tumors with such mutations. In other words, CARD11 mutations may explain NF-kappaB activation in only 10% of ABC-DLBCL cases. […] This process has been termed 'chronic active BCR signaling' (CABS). The goal of this screen is to find small-molecule inhibitors of the CABS pathway found in ABC-DLBCL lines using a cell-based assay that measures IkappaBalpa stability, which has already been extensively validated in the OCI-Ly3 line (PubChem AID:445; REF: 4). […] The assay uses green (CBG68) and red (CBR) emitting beetle luciferases [Chroma-GloTM developed by Promega Corp.] where the green luciferase is fused to IkappaBalpha and the red luciferase is present in its native state. Both luciferase genes are stably present in the TMD8 human ABC DLBCL cell line, but their expression is under the control of tetracycline-inducible promoters. Following the addition of doxycycline to induce expression of the luciferases, the green luminescence in control cultures rises only slowly because the CBG fusion partner IkappaBalpha is targeted by IKK activity for rapid degradation. In contrast, green luminescence rises rapidly in the presence of proteasome inhibitors or IKK inhibitors. The rise in red luminescence of CBR is not affected by proteasome or IKK inhibitors, and serves as normalization for cell number and nonspecific effects. Compounds were screened as a concentration-titration series that ranged from 46 uM to 3 nM.
NCGC Assay Protocol Summary: Cells were seeded in 1536-well plates at 5000 cells/4uL in IMDM medium containing 0.5% FBS, w/o phenol red, 1% penicillin/streptomycin. Then, 23 nL of compounds or DMSO were delivered to each well using a pin tool. One uL 20ng/ml doxycycline was then dispensed into white solid 1536-well plates and the plates were incubated at 37C/5% C02 in a cell incubator for 4 hrs. Then 4 uL luminescent substrate mix (in-house prepared: 150 mM Tris-Cl, pH 7.6, 3 mM MgCl2, 1% Triton X-100, 5 mM DTT, 0.2 mM CoA, 0.15 mM ATP, 5 mM D-luciferin, final concentrations) was added to each well. The plate was incubated at r.t. for 10-15 min. The plates were measured on a ViewLux plate reader for green luminescence (540/20 nm filter) and red luminescence (618/8 nm filter). The green and red luminescent signals were corrected for red and green luminescence filter overlap using previously determined filter calibration constants (determined using the procedure outlined in the Promega Technical Manual; REF 4). The %Activity was determined from the ratio of corrected green/red luminescent values. MG132 were used as control. […] Red luminescent %Activity was normalized to the difference between red luminesence in basal cells (0%Activity) and zero luminescence (-100% Activity). […]
A general note: In qHTS, concentration-response curves come from the screen itself.
Turning to `CN(CC(=O)Nc1ccc(OC(F)F)cc1)S(=O)(=O)/C=C/c1ccccc1`, the “activity change, negative = inhibition” value is 1.8%. Still for that read-out and setting: then `O=C(NCCc1ccco1)c1ccc(OCc2cn3ccccc3n2)cc1`, with 2.67%; and `O=C(CNS(=O)(=O)c1ccc2c(c1)OCCCO2)N1CCN(c2ccc(F)cc2)CC1`, with -1.04%; and `CC(C(=O)Nc1ccc(S(=O)(=O)N2CCCC2)cc1)N(C)Cc1ccc(F)cc1` (stereo unspecified), with -1.3%. Same read-out and setting: then `C[C@H](OC(=O)n1ccnc1)[C@@H]1O[C@@]2(C)CCC[C@@H]1O2`, with 4.3%. With `CC(C)CN(C(=O)COC(=O)c1ccc(Cl)c(N)c1)c1c(N)n(Cc2ccccc2)c(=O)[nH]c1=O`, the “activity change, negative = inhibition” value was 7.64%. The same measure, in the same setting: with `NC(=O)c1ccccc1N(Cc1ccccc1)S(=O)(=O)c1ccccc1` the figure was -0.649%.

Consider `COc1ccc(S(=O)(=O)N2CCCCCC2)cc1C(=O)N(C)Cc1cccc(OC)c1OC`, for which the “activity change, negative = inhibition” value is 2.39%. Still for that read-out and setting: then `CC(C)CC1NC(=O)c2cc(Cl)ccc2-n2c1nc1ccccc1c2=O` (stereo unspecified), with 1.81%; and `CC1CCCCC12NC(=O)N(CC(=O)OCc1c(F)cccc1Cl)C2=O` (stereo unspecified), with 0.901%; and `C/C=C/c1ccc(OCC(=O)NNC(=O)CN(C)S(=O)(=O)c2ccc(C)cc2)c(OC)c1`, with 0.21%.

For `COc1ccc(-c2sc3ccccc3c2-c2ccc(OCCN3CCOCC3)cc2)cc1`, the “activity change, negative = inhibition” value is 3.76%. In the case of `O=C(O)CCCn1c(=O)c2cccn2c2ccc(F)cc21`, the “activity change, negative = inhibition” value was 0.777%. Turning to `CN(CC(=O)NC1CCN(Cc2ccccc2)CC1)S(=O)(=O)c1ccc(Cl)s1`, the “activity change, negative = inhibition” value is 3.04%. On to `COc1ccc2sc(-c3ccccc3OC)c(-c3ccc(OCCN4CCCC4)cc3)c2c1`, for which the “activity change, negative = inhibition” value was -1.61%. On the same count and under the same terms, then `Cc1c(C(=O)Nc2cccc(S(=O)(=O)N3CCOCC3)c2)oc2ccccc12`, with 0.517%. Consider `COc1ccc(NC(=O)c2sc(N)nc2-c2ccccc2)cc1`, for which the Potency was 12.6 µM (active). With `COc1ccc(NC(=O)CCC(=O)N2CCN(S(=O)(=O)c3ccc(C)cc3)CC2)c(OC)c1`, the “activity change, negative = inhibition” value was -0.736%. Still for that read-out and setting: with `Cc1ccc(NC(=O)c2ccc(Cl)nc2)cc1S(=O)(=O)N1CCOCC1` the figure was 3.9%; with `Cc1ccccc1-c1cc(C(=O)NCc2cccs2)n(CC2CC(c3cccnc3)=NO2)n1` (stereo unspecified), -0.377%. Same read-out and setting: with `CCN(CC)c1ccc(S(=O)(=O)N2CCCCC2)cc1NC(=O)C1=COCCO1` the figure was 19.3%; with `Cc1ccc(NC(=O)CN(C)C(=O)c2cccc(S(=O)(=O)N3CCCC3)c2)cc1`, 4.91%. Still for that read-out and setting: with `CC(NC(=S)Nc1ccc(OC(F)F)cc1)c1ccc(F)cc1` (stereo unspecified) the figure was -0.112%; with `Cc1ccc2c(CN3CCN(S(=O)(=O)c4ccccc4C(F)(F)F)CC3)cc(=O)oc2c1`, -0.0569%; with `COc1cc(OC)cc(-c2c(-c3cccs3)c3cc(-c4ccc(OC)nc4)ccc3n2C)c1`, 3.8%. Turning to `COc1cccc(CNC(=O)COc2cc(O)c3c(c2)OC(C)(C)CC3=O)c1`, the “activity change, negative = inhibition” value was -1.68%. `COc1cccc(-c2sc3ccc(OC)cc3c2-c2ccc(OCCN3CCCCC3)cc2)c1`: the Potency is 18.4 µM (active). Consider `COc1ccc(CNC(=O)/C(C#N)=C/c2cccc(OC)c2OC)cc1`, for which the Potency was 11.2 µM (active). Turning to `O=C(COc1ccc(F)cc1Br)NCC1COc2ccccc2O1` (stereo unspecified), the “activity change, negative = inhibition” value was -20.7%. On the same count and under the same terms, then `C/C(=N\NC(=S)NC(C)C)c1ccc(C(C)(C)C)cc1`, with -7.38%; and `COc1ccc(S(=O)(=O)N2CCOCC2)cc1NC(=O)c1ccc(OCC(C)C)c(OC)c1`, with -2.65%; and `Cc1ccc(C)c(OCCC(=O)Nc2cccc(S(=O)(=O)N3CCCC3)c2)c1`, with 6.06%. As to `Cc1ccc(C(=O)CN2C(=O)NC3(CCc4ccccc43)C2=O)c(C)c1` (stereo unspecified), the “activity change, negative = inhibition” value was 3.73%. On the same count and under the same terms, with `O=C1Nc2ccccc2/C1=C/c1ccnc2ccccc12` the figure was -9.05%; with `COc1ccc(C)cc1NC(=O)c1cc(-c2ccccc2)nc2c1cnn2C(C)C`, -0.898%; with `O=C(OCC(=O)N1CCCCCC1)c1ccc(Cl)nc1`, 3.23%. On the same count and under the same terms, then `C=CC[C@H](CC(=O)OC(C)(C)C)C(=O)OC[C@H]1CCCN1C(=O)[C@H](CC=C)CC(=O)N(CCO)Cc1ccccc1`, with -0.82%; and `Cc1onc(-c2c(F)cccc2Cl)c1C(=O)OCC(=O)N1C(C)CCCC1C` (stereo unspecified), with 3.11%; and `O=C(Cc1ccc(S(=O)(=O)N2CCOCC2)s1)N1CCN(c2ccc(C(F)(F)F)cc2[N+](=O)[O-])CC1`, with 9.72%. As to `CCCOc1ccccc1C1CC(=O)Nc2cc3c(cc21)OCO3` (stereo unspecified), the Potency is 23.1 µM (active). As to `COc1ccccc1CNC(=O)c1ccc(Cl)c(S(=O)(=O)N2CCCC2)c1`, the “activity change, negative = inhibition” value is 1.79%. Consider `CCOC(=O)N1CCN(S(=O)(=O)c2ccc(OC)cc2)CC1`, for which the “activity change, negative = inhibition” value is -1.49%.

In the case of `CCOc1ccc(S(=O)(=O)Nc2ccc(C(=O)NCCCN3CCCC3=O)cc2)cc1`, the “activity change, negative = inhibition” value is 1.73%. Still for that read-out and setting: with `O=C(OCc1cc(=O)n2ccsc2n1)C1(c2ccc(Cl)cc2)CC1` the figure was -0.535%. Still for that read-out and setting: then `CCCCNc1c(-c2ccc(OC)c(Sc3ccc(OC)cc3)c2)nc2ccc(Cl)cn12`, with 3.06%; and `Brc1ccc(CN2CC[C@H]3C=CCc4cccc(c43)C2)cc1`, with 1.81%; and `Cc1ccc2nc(NC(=O)CSc3nc(=O)n(CCCN(C)C)c4c3CCC4)sc2c1`, with -4.3%. Still for that read-out and setting: then `COc1cc(/C=C2\Oc3ccc(C#Cc4ccc(O)cc4)cc3C2=O)cc(OC)c1`, with 1.17%.

On to `O=C(c1ccc(N2CCOCC2)c([N+](=O)[O-])c1)N1CCN(c2ccccc2F)CC1`, for which the “activity change, negative = inhibition” value was 5.19%. Still for that read-out and setting: then `COc1ccc(C)cc1NC(=O)CN1c2cccc3cccc(c23)S1(=O)=O`, with -10.2%. Same read-out and setting: then `CSc1ccccc1NC(=O)c1cnc2sc(C)cn2c1=O`, with 5.7%. On the same count and under the same terms, with `Cc1ccnc(N2C(=O)c3ccc([N+](=O)[O-])cc3C2=O)c1` the figure was 2.03%; with `Cc1cccc(C)c1Nc1nnc(SCC(=O)NCCCN2CCCC2=O)s1`, 0.388%; with `CC1CCc2sc(C(=O)NCC(c3ccco3)N3CCCCC3)cc2C1` (stereo unspecified), 9.66%. Regarding `CCc1ccc(C(=O)NNC(=O)C2CCN(c3ncnc4sc(C)c(C)c34)CC2)cc1`, the “activity change, negative = inhibition” value is -0.145%. Same read-out and setting: with `CN(CCc1ccccc1)C(=O)c1cccc(NC(=O)Cc2ccc([N+](=O)[O-])cc2)c1` the figure was -0.71%; with `COc1ccccc1S(=O)(=O)NCc1ccc(C(=O)N(C)Cc2ccc(F)cc2)cc1`, 1.52%; with `CN(C)C(=O)CCc1ccc2c3c([nH]c2c1)[C@]1(CCC2CCCC2)[C@@H](C(=O)N2CCOCC2)C[C@H](CC(=O)NCc2ccco2)C(=O)N1CC3`, -1.11%. The same measure, in the same setting: then `COc1ccc(OCCCC(=O)Nc2cccc(S(=O)(=O)N3CCCCCC3)c2)cc1`, with -11.7%; and `COc1ccccc1-c1oc2ccccc2c1C#CCCCCO`, with -1.28%; and `COC(=O)c1ccc(/C=C/c2c(-c3ccc(OC)cc3)sc3ccccc23)cc1`, with -0.0266%.
